Screen size: about 200,000 compounds; about 50 (0.03%) were called active. This is one part of a sample in which actives are shown more often than they occur. Results with a measured potency or affinity are listed apart. Unmarked numbers belong to inactive results. No rule for the calls is given here.

In the experiment the target is Alkaline phosphatase, tissue-nonspecific isozyme (Homo sapiens) (UniProt P05186). The experiment is described as follows: stimulation of alkaline phosphatase TNAP activity – biochemical, luminescent, no phosphate acceptor, uHTS, primary screen (AID 1001). The conditions noted are these: purified TNAP, luminescent activation assay, at 20 µM, hits give high values.
Sequence of Alkaline phosphatase, tissue-nonspecific isozyme (Homo sapiens) (P05186 whole entry, looked up): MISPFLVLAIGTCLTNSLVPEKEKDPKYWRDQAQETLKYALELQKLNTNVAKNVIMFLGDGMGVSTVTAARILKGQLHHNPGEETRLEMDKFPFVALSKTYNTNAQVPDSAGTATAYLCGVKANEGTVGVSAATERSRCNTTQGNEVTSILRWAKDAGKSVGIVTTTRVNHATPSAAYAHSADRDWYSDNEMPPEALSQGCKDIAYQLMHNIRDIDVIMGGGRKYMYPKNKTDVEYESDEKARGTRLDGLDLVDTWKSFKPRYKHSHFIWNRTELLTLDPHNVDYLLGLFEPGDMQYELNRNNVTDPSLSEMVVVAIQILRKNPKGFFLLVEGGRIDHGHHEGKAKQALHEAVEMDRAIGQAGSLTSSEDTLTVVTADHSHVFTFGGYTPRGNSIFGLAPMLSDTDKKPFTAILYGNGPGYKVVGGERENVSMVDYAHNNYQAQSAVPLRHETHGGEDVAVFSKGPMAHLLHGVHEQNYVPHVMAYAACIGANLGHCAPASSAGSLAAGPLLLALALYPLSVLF
As for `Cc1cccc(C)c1NC(=O)C1(N(C(=O)c2ccccn2)c2ccc(O)cc2)CCCCC1`, the activation fold was 1. For `Cc1sc(NC(=O)CSc2nnc(COc3ccc(Cl)cc3)n2C)c(C#N)c1C` the value was 1.1. As for `CC1CCN(Cc2nc(Cl)c3c4c(sc3n2)CCC4)CC1`, the activation fold was 1. For `COC(=O)C1=C(C)N=C2SC(C#N)=C(N)N2C1c1ccc(OC)cc1` (stereo not given) the value was 1; for `OCCNc1ncnc2c1c(-c1ccccc1)c(-c1ccccc1)n2Cc1ccco1`, 1.1. The result for `S=C(NCCCn1ccnc1)Nc1ccc(Cl)cc1Cl` reads 1; that for `O=S(=O)(Nc1ccc2c(c1)OCO2)c1ccccc1`, 1.1. Consider `CCc1ccc(CNC(=O)Cn2nc(-c3ccccc3)ccc2=O)cc1`, for which the activation fold is 1. For `O=C(NCCCN1CCCC1=O)c1ccc(OCc2ccccc2)cc1` the value was 1.1.

`Cc1ccc(/C=N/NC(=O)c2nn(C)cc2Cl)cc1`: the activation fold is 1.1. For `O=C(CCC(=O)Nc1ccc(Cl)cc1Cl)NNC(=O)Nc1ccccc1` the value was 1.3; for `Cn1c(N/N=C2\CCCc3ccccc32)nc2c1c(=O)n(Cc1ccccc1)c(=O)n2C`, 2.9. The result for `COC(=O)c1sccc1NC(=O)Cn1nnc(-c2ccc(C)cc2)n1` reads 1. The result for `Cc1c(C(=O)Oc2cc(N)n(S(C)(=O)=O)n2)cccc1[N+](=O)[O-]` reads 1; that for `CCSC1=C(C#N)C2(CCCC2)C(C#N)=C(N)N1`, 1.

As for `CNC(=S)NC1CC2CCCC(C1)N2Cc1ccc(C)cc1` (stereo not given), the activation fold is 1.1. For `CC(=O)Nc1ccc(S(=O)(=O)NCc2ccccn2)cc1` the value was 1.1. The result for `CSC1=C(C#N)C2(CCCC2)C(C#N)=C(N)N1` reads 1.1; that for `Cc1ccc(NC(=O)c2cccc(S(C)(=O)=O)c2)cc1`, 1.1. For `Cn1nc(CC(=O)NC2CCCCC2)c2ccccc2c1=O` the value was 1.1; for `Cc1cccc(NCc2nc(-c3ccccc3)no2)c1`, 1.1; for `CC(C)CC(CC(C)C)=NNC(=O)c1ccc2c(c1)OCO2`, 1.1. On to `CCN1/C(=C/C(C)=C/c2sc3ccccc3[n+]2CC)Sc2ccccc21`, for which the activation fold was 0.4. The result for `CC(=O)c1sc(NC(=O)C(C)(C)C)nc1C` reads 1.1; that for `C=CCN1C(=O)C(C)(C)Nc2ccccc21`, 1.1; that for `CCCc1cc(C(=O)NNC(=S)NCC)c2ccccc2n1`, 1.1.

With `COc1ccc(Cl)cc1NC(=O)CN1CCC(n2nnc3cc(F)ccc32)CC1`, the activation fold was 1.5. For `O=C(CSc1nnc(-c2ccccc2)n1-c1ccc(Cl)cc1)N/N=C/c1ccco1` the value was 1. For `CCOc1cc(-n2cnnn2)c(OCC)cc1NC(=O)c1cnccn1` the value was 1.1. In the case of `COC(=O)c1cc(O)c(O)c(O)c1`, the activation fold is 1. Turning to `O=C(NNc1ccccn1)C(=O)NNS(=O)(=O)c1ccc(F)cc1`, the activation fold was 2.7. The result for `O=C(CN1C(=O)S/C(=C\c2ccccc2)C1=O)NNC(=O)c1ccccc1O` reads 2.2; that for `Cc1cc2cc3c(cc2nc1SCC(=O)O)CCC3`, 1. On to `CC(C)C(OC(=O)C1=Cc2ccccc2OC1)C(=O)NC1CCCC1` (stereo not given), for which the activation fold is 1.2. The result for `Cn1c(=O)c2c(nc(NCc3ccco3)n2C)n(C)c1=O` reads 1.1. The result for `C/C(=N\Nc1ccc(C(=O)O)cc1)c1nc2ccccc2n1C` reads 0.9.

As to `Cn1ncc2c(NNC(=O)c3ccc(Cl)cc3Cl)ncnc21`, the activation fold is 2.4. On to `CN(CCO)C(=O)CCC(=O)Nc1ccc(S(N)(=O)=O)cc1`, for which the activation fold was 1.1. The result for `Cn1c(C(=O)NCC2CCCO2)cc2c(=O)n(C)c3ccccc3c21` (stereo not given) reads 1.1. For `C=CCNC(=O)c1cc(-c2ccc(Br)cc2)on1` the value was 1.2; for `CCOc1ccccc1NC(=O)NC1CC2CCCC(C1)N2Cc1nnnn1CCc1ccccc1` (stereo not given), 1.4; for `CC(C)CCC(C(=O)O)C(C)CC(=O)NNC(=O)c1ccco1` (stereo not given), 1.1. For `COc1cccc(/C=N/NC(=O)c2[nH]c(C)c(C(=O)N/N=C/c3cccc(OC)c3)c2C)c1` the value was 1.2.

Consider `COc1ccc(-n2cc(CNCCc3nc(C)cc(C)n3)c(-c3ccccc3Cl)n2)cc1`, for which the activation fold was 1. Consider `Oc1c(C(c2ccc(Cl)cc2)N2CCCC2)cc(Cl)c2cccnc12` (stereo not given), for which the activation fold was 1.2. The result for `Cc1ccc(S(=O)(=O)NNC(=O)C(=O)NNc2ccccn2)cc1` reads 2.9; that for `CCN(CC)c1ccc(C=Nc2ccc(C)cc2)c(O)c1`, 0.9; that for `CCOC(=O)c1ccc(NCc2ccc3c(c2)OCO3)cc1`, 1.

For the compound `CC(C)N1CC(O)=C(c2nc3ccccc3[nH]2)C1=N`, the activation fold was 1.4. For `CNC(=S)NNC(=O)c1ccc2c(c1)OCO2` the value was 1.6.

`Cc1ccc(CNC(=O)C2(NC(=O)Nc3ccc(C)cc3)CCCCC2)cc1`: the activation fold was 1.2.

Take `COC(=O)c1ccc2nc(Nc3nc4ccc(F)cc4s3)sc2c1`: the activation fold was 1.2. Consider `COc1ccccc1CC(Cc1nc2ccccc2[nH]1)c1nc2ccccc2[nH]1` (stereo not given), for which the activation fold was 2.8.

In the case of `COc1ccc(NC(=S)N2CCCC2c2ccc(OC)c(OC)c2)cc1` (stereo not given), the activation fold is 0.9. As for `COc1ccc(C)cc1-n1[nH]nnc1=S`, the activation fold was 1. Regarding `Cc1cc(C)c(-c2csc(NC(=O)C3=NN(c4ccccc4)C(=O)CC3)n2)c(C)c1`, the activation fold was 0.9. For `CCN(CC)c1ccc(C=Nc2ccc(N(C)C)cc2)c(O)c1` the value was 2.3; for `CC(C)(C)c1ccc(C(=O)NNC(=O)c2ccc(Cl)cc2)cc1`, 1.9; for `CCC(=O)Nc1ccc(/C(C)=N\NC(=O)c2ccc(C)s2)cc1`, 1. With `COc1ccc(C(C)=O)c(Oc2nc(CN3CCOCC3)nc3scc(-c4cccs4)c23)c1`, the activation fold is 1. The result for `CCCCNC(=O)CCC(=O)NNc1nc2ccccc2c2nc(-c3ccccc3)nn12` reads 1.6; that for `O=C(OCC1O[C@@H](OC(=O)c2cc(O)c(O)c(O)c2)[C@@H](OC(=O)c2cc(O)c(O)c(O)c2)[C@@H](OC(=O)c2cc(O)c(O)c(O)c2)[C@@H]1OC(=O)c1cc(O)c(O)c(O)c1)c1cc(O)c(O)c(O)c1` (stereo not given in full), 3 (active); that for `O=C1N(CCCN2C(=O)C3(OCCO3)c3ccccc32)c2ccccc2C12OCCO2`, 1. On to `O=C(Nc1cccc2ccccc12)c1ccc([N+](=O)[O-])s1`, for which the activation fold is 1.

Take `O=C(O)/C=C/C(=O)N1CCN(S(=O)(=O)c2cccc(C(F)(F)F)c2)CC1`: the activation fold was 1.1.

On to `C=CCNC(=S)NNC(=O)C(CCC(C)C)CC(C)(C)O` (stereo not given), for which the activation fold is 1.1. For `CCCCCCCC(=O)NNC(=O)c1ccc(F)cc1` the value was 2.1; for `O=C(NNC(=O)C(c1ccccc1)c1ccccc1)c1ccccn1`, 1.5; for `CCOC(=O)CSc1nnc(NCC(=O)OC(C)C)c(=O)[nH]1`, 1.2. For `Cc1cc(C)cc(CC(Cc2nc3ccccc3[nH]2)c2nc3ccccc3[nH]2)c1` (stereo not given) the value was 1.6; for `OCCCN1c2ccccc2Nc2nnc(-c3ccccc3)cc21`, 1.5; for `CC(C)C(=O)NNC(=O)c1ccccn1`, 1.2.

On to `CC[n+]1c(/C=C/C=C/N(C(C)=O)c2ccccc2)sc2ccccc21`, for which the activation fold is 0.7.

Consider `CC1CCCN(c2nc3ccccc3nc2C(C#N)C(=O)OC2CCCCC2)C1` (stereo not given), for which the activation fold was 1. For `CC(C)c1[nH]nc2c1C1(CCN(Cc3ccccc3)CC1)C(C#N)=C(N)O2` the value was 0.9. The result for `COc1cccc(-c2nnc(Nc3nc4c(F)cccc4s3)o2)c1` reads 1.7; that for `COC(=O)c1ccc(N=Cc2c(C(F)(F)F)[nH][nH]c2=O)cc1`, 0.8. For the compound `O=C(NCCCn1ccnc1)/C(=C\c1cccnc1)NC(=O)c1ccccc1F`, the activation fold was 1. The result for `Cc1nc(N2CCN(C(c3ccccc3)c3ccccc3)CC2)nc2c1C(=O)CCC2` reads 1.1. The result for `Cc1ccc(-c2csc(NC(=O)CSC3=NCCS3)n2)cc1` reads 1.1. Consider `COc1ccc(OC)c(-c2c3cc(O)c(=O)cc-3oc3cc(O)c(O)cc23)c1`, for which the activation fold was 3.9 (active). The result for `CCOC(=O)CSc1nc2c(sc3ccc([N+](=O)[O-])cc32)c(=O)n1Cc1ccco1` reads 1.1; that for `CCc1ccc2oc(-c3ccc(OC)cc3)cc(=Nc3c(C)n(C)n(-c4ccccc4)c3=O)c2c1`, 0.9. The result for `O=C(CSc1nnc(-c2ccncc2)n1Cc1ccccc1)NCCc1ccccc1` reads 1.2. `Cc1cccc(-c2nsc(SCC(=O)N3CCCC3)n2)c1`: the activation fold is 1.1.

With `Cc1c2cc(O)c(=O)cc-2oc2cc(O)c(O)cc12`, the activation fold was 0.4. Consider `C=CCN(CC=C)C(=O)C1CCC(C(=O)N(CC=C)CC=C)CC1` (stereo not given), for which the activation fold is 1. The result for `COCCNC(=S)N/N=C(\C)c1ccccc1OC` reads 1.1; that for `CC(C)OC(=O)C1C2C=CC3(CN(C(C)c4ccc(Br)cc4)C(=O)C13)O2` (stereo not given), 1.1. With `COCCNC(=S)N/N=C(\C)c1ccccc1F`, the activation fold is 1. The result for `O=[N+]([O-])c1ccccc1-c1cc(-c2ccccc2O)n[nH]1` reads 2.1; that for `Cc1cccc2sc(NC(=O)CN(C)S(=O)(=O)c3ccc(Br)s3)nc12`, 1. Turning to `Cc1cc([N+](=O)[O-])nn1CC(=O)Nc1ccc(F)cc1`, the activation fold is 1.1. Take `O=C(O[C@@H]1OC2COC(=O)c3cc(O)c(O)c(O)c3-c3c(cc(O)c(O)c3O)C(=O)O[C@@H]([C@H]1O)[C@@H]2O)c1cc(O)c(O)c(O)c1`: the activation fold is 1.3.

Consider `Cc1ccccc1NC(=O)c1ccc(S(=O)(=O)C(F)F)cc1`, for which the activation fold was 1.1. For `CC(=O)NC(=S)Nc1ccc(NC(=O)COc2ccc(C(C)C)cc2)cc1` the value was 1. On to `COc1ccc(-n2cc(CNCCc3cscn3)c(-c3ccccc3Cl)n2)cc1`, for which the activation fold is 1.1. For `Cc1nc(Nc2nc(CSc3nc4ccccc4[nH]3)cc(=O)[nH]2)nc2ccccc12`, the activation fold is 2.5.

Consider `CC(=O)OCCCN1C(=O)c2ccc(Br)cc2C1=O`, for which the activation fold is 1. For `Cc1cc(N2CCCCC2)nc(NCc2ccccc2)n1` the value was 1; for `COc1ccc2nc(C)cc(SCC(=O)NNC(=O)COc3ccc(C)cc3)c2c1`, 1.1. The result for `C=CCN1C(=O)C2(NC(=O)c3ccccc3N2)c2ccccc21` (stereo not given) reads 1.1; that for `CC(C)(Oc1ccc(Cl)cc1)C(=O)NCc1ccc(S(N)(=O)=O)cc1`, 1.2; that for `COc1ccccc1CNC(=O)Cc1ccc(Br)cc1`, 1.2. Regarding `CCOC(=O)N1CCC(NC(=O)CSc2cc(=O)n(CC)c3ccccc23)CC1`, the activation fold is 1.2. Take `CC(C)N1CCC2(CC1)C(C#N)=C(N)NC(S)=C2C#N`: the activation fold is 5.8 (active). For `CC(C)CCN1CC(O)=C(c2nc3ccccc3[nH]2)C1=N` the value was 2; for `COC(=O)c1ccc(/C=C2\N=C(SC)SC2=O)cc1`, 1.1; for `Clc1ccc(SCCn2ccnc2)cc1`, 1.1.

For `Cc1ccc(Nc2nc(N)nc(CN3CCN(C(=O)c4ccco4)CC3)n2)cc1Cl`, the activation fold was 1. Turning to `COc1ccc(NC(=O)CC2C(=O)N(Cc3cccs3)C(=S)N2C(C)C)cc1` (stereo not given), the activation fold was 1.1.

`COc1nc(-c2cnccn2)sc1C`: the activation fold was 1.1. Regarding `O=C(CSc1nnc(C2COc3ccccc3O2)o1)Nc1nccs1` (stereo not given), the activation fold is 1.2. Consider `COc1ccc(C2C(C(=O)OC3CCCCC3)=C(C)Nc3nnnn32)c(OC)c1OC` (stereo not given), for which the activation fold was 1. The result for `CCCCCC(=O)NNC(=O)c1ccc(F)cc1` reads 1.

The record behind these values is PubChem BioAssay AID1001 (Sanford-Burnham Center for Chemical Genomics, 2008).
